# Results from the supplement of paper PMC12645437, “Orthogonal IMiD-Degron Pairs Induce Selective Protein Degradation in Cells” (ACS Chemical Biology, 2025).
# In all, about 8,300 sequences were measured (“log2 fold change of degron read counts, EGFP-low vs EGFP+ sorted cells (limma voom), compound-induced degradation”: median about -1.1, highest 2% from about 3.2 on). What follows is part of a selection rich in the highest values, with near analogues and random picks from the rest.
# T1: CRBN, Q96SW2
# T1 chain: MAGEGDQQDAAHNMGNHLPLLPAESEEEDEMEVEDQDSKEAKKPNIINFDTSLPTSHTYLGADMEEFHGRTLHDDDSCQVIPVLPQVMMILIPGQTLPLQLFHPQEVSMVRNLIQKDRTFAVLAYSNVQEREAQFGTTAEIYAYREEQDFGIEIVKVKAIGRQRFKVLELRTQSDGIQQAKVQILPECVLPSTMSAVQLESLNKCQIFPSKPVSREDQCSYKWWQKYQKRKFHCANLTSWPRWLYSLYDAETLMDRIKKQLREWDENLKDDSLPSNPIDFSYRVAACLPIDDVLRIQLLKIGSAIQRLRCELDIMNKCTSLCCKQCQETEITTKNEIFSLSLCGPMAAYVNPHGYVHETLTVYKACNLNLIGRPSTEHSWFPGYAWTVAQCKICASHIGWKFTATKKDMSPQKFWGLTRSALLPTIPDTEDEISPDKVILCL
# Biological target: T1, CRBN, Q96SW2
# Assay: log2 fold change of degron read counts, EGFP-low vs EGFP+ sorted cells (limma voom), compound-induced degradation; higher = more compound-induced degradation of the degron-EGFP fusion; degrons are variants of IKZF1/3 zinc finger 2; compound dose not given here
# Details: Jurkat, 18 h
# [1] = compound: compound 19 (5-tert-butyl-thalidomide)
# [2] = compound: compound 22 (5-morpholino-thalidomide)
# [3] = compound: compound 33 (diphenyl IMiD analogue)
# 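Note: pooled lentiviral library of zinc finger degron-EGFP fusions in mCherry-positive Jurkat cells, FACS-sorted after compound exposure, with degron abundance counted by next-generation sequencing.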
Sequence,log2 fold change of degron read counts [1],log2 fold change of degron read counts [2],log2 fold change of degron read counts [3],log2 fold change of degron read counts (compound: thalidomide)
"FWCNQCGHQFTQKGNLLRHIKL [46F_47W_49N_50Q_52G_53H_54Q_55F_67L_, Q9UKT9]",-2.03,-2.39,-2.26,-1.81
"FTCNICGAIFTQKGNLLRHIKL [46F_47T_49N_50I_52G_53A_54I_55F_67L_, Q9UKT9]",-1,0.0209,0.936,1.06
"FCCDICGANFTQKGNLLRHIKL [46F_47C_49D_50I_52G_53A_54N_55F_67L_, Q9UKT9]",0.761,0.588,0.858,-0.326
"FHCDICGANFTQKGNLLRHIKL [46F_47H_49D_50I_52G_53A_54N_55F_67L_, Q9UKT9]",-0.867,-0.624,-1.82,-2.82
"FYCDICGANFTQKGNLLRHIKL [46F_47Y_49D_50I_52G_53A_54N_55F_67L_, Q9UKT9]",2.78,3.42,1.2,-0.676
"FLCDICGANFTQKGNLLRHIKL [46F_47L_49D_50I_52G_53A_54N_55F_67L_, Q9UKT9]",-1.24,-1.68,0.196,-0.528
"FWCDICGANFTQKGNLLRHIKL [46F_47W_49D_50I_52G_53A_54N_55F_67L_, Q9UKT9]",2.81,3.71,1.34,0.139
"FECDICGANFTQKGNLLRHIKL [46F_47E_49D_50I_52G_53A_54N_55F_67L_, Q9UKT9]",-1.28,-2.43,0.537,0.012
